The sample as a whole holds a higher share of hits than the screen did.
C diff growth: C. difficile growth inhibitors, primary screen, HTS. Clostridium difficile clinical isolate growth, OD600, 24 h; hits give low values. growth activity, negative = inhibition, % at 16 µg/mL (by protocol). hit rate 0.25% among 86,000;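 active = mean growth activity at or below -80% and every replicate also at or below -80%; inconclusive = mean at or below -80% but some replicate above -80%; inactive = mean growth activity above -80%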
T cruzi growth-1: T. cruzi intracellular proliferation inhibitors, primary screen, cell-based, beta-gal Tulahuen parasites, NIH3T3 host, luminescence; T. cruzi beta-gal in NIH3T3, GalScreen luminescence, 90 h; inhibition, % at 8.34 µM; hit rate 5.9% among 77,000;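 active = mean inhibition above about 93%, with at least 55% of replicates each passing it, limit read from the data, passing the limit was not always enough; inconclusive = only one of those two conditions holds; inactive = neither condition holds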
T cruzi growth-2: T. cruzi intracellular proliferation inhibitors, confirmation, cell-based, NIH3T3 host, beta-gal parasite, luminescence, cherry-pick | shares compounds with T cruzi growth-1 | T. cruzi beta-gal in NIH3T3, GalScreen luminescence, 90 h | inhibition, % at 8.35 µM | hit rate 72% among 5,600;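 active = mean replicate inhibition above about 95% and at least 55% of replicates individually reaching it, limit read from the data; inconclusive = only one of the two criteria is met; inactive = neither criterion is met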
T cruzi growth-3: inhibitors of intracellular T. cruzi replication, confirmation, NIH3T3 host cells, beta-gal parasites, cherry-pick, set 2 | inhibition, % at 2.09 µM | T. cruzi beta-gal in NIH3T3, GalScreen luminescence, 90 h | shares compounds with T cruzi growth-1 | hit rate 21% among 5,600 | AID 651740, 2012;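 active = mean inhibition above about 95%, with at least 55% of replicates also reaching it, limit read from the data; inconclusive = meets just one of the two conditions; inactive = meets neither condition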
NIH3T3 tox: cytotoxicity in mouse NIH/3T3 fibroblasts, confirmation, cytotoxicity control for T. cruzi proliferation inhibitor project, cell-based, cherry-pick, single point. shares compounds with T cruzi growth-1. NIH/3T3 viability, CellTiter-Glo ATP luminescence, 90 h. cytotoxicity (signal decrease), % at 8.35 µM. hit rate 14% among 5,600;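 active = mean signal decrease across replicates above about 35% based on untreated-well scatter, with enough replicates individually passing, limit read from the data; inconclusive = no rule stated though some were filed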
3T3 cytotox 2: NIH/3T3 fibroblast cytotoxicity, confirmation, cytotoxicity control, cell-based, cherry-pick, single point, set 2. shares compounds with T cruzi growth-1. NIH/3T3 viability, CellTiter-Glo ATP luminescence, 90 h. inhibition, % at 24.9 µM. hit rate 56% among 5,600. AID 651744, 2012;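 active = mean loss of cell viability signal at or above a set limit, and enough replicates individually reaching it; inconclusive = meets only the mean limit or only the replicate share; inactive = meets neither condition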
Hits are given with their value; ! = repeats disagree.

How did COc1ccccc1NC(=O)N1CCCCN2[C@H](C1)[C@H](c1ccc(-c3ccc(C)cc3)cc1)[C@@H]2CO do in these assays?
C diff growth: inactive; T cruzi growth-1: 112.8; T cruzi growth-2: 110.8; T cruzi growth-3: inactive; NIH3T3 tox: inactive; 3T3 cytotox 2: 28.1

How did CN(C)C(=O)[C@@H]1[C@@H](CO)[C@@H]2Cn3c(cccc3=O)[C@H]1N2C(=O)c1ccccc1 do in these assays?
C diff growth: inactive; T cruzi growth-1: inactive

What do the screens show for `CO[C@H]1CN(C)C(=O)c2ccc(NC(=O)C3CC3)cc2OC[C@@H](C)N(C(=O)c2cnccn2)C[C@H]1C`?
C diff growth: inactive; T cruzi growth-1: inactive

How did COc1ccccc1NC(=O)N1CCCCN2[C@@H](CO)[C@@H](c3ccc(-c4ccc(C)cc4)cc3)[C@@H]2C1 do in these assays?
C diff growth: inactive; T cruzi growth-1: inactive

How did C[C@H]1CN([C@@H](C)CO)S(=O)(=O)c2ccc(C#Cc3ccncc3)cc2O[C@H]1CN(C)C(=O)Nc1ccc2c(c1)OCO2 do in these assays?
C diff growth: inactive; T cruzi growth-1: inactive

Results for C[C@@H]1CN([C@H](C)CO)C(=O)c2cc(NC(=O)NC3CCCCC3)ccc2O[C@@H](C)CCCCO[C@@H]1CN(C)Cc1ccncc1 ?
C diff growth: inactive; T cruzi growth-1: inactive

What do the screens show for `COc1ccc(NC(=O)Nc2cccc3c2O[C@@H](CN(C)Cc2ccc(C(=O)O)cc2)[C@H](C)CN([C@@H](C)CO)C3=O)cc1`?
C diff growth: inactive; T cruzi growth-1: inactive

Results for COc1ccc2c3c(n(C)c2c1)[C@@H](CO)N(C(=O)Cc1ccccc1)CC31CCN(C(=O)Cc2ccccc2)CC1 ?
C diff growth: inactive

How did C[C@@H]1CCCCO[C@H](CN(C)C(=O)Cc2ccccc2)[C@H](C)CN([C@H](C)CO)C(=O)c2cc(NC(=O)Nc3ccc(F)cc3)ccc2O1 do in these assays?
C diff growth: inactive; T cruzi growth-1: 103.1; T cruzi growth-2: 106.7; T cruzi growth-3: 108.0; NIH3T3 tox: inactive; 3T3 cytotox 2: inactive

Results for C/C=C/c1ccc([C@@H]2[C@H](CO)N(C(=O)C3CC3)[C@H]2CN(CC)C(C)=O)cc1 ?
C diff growth: inactive; T cruzi growth-1: 100; T cruzi growth-2: inactive; T cruzi growth-3: inactive; NIH3T3 tox: inactive; 3T3 cytotox 2: inactive

How did C[C@@H]1CN([C@H](C)CO)C(=O)c2cc(NC(=O)NC3CCCCC3)ccc2O[C@H]1CN(C)Cc1ccncc1 do in these assays?
C diff growth: inactive; T cruzi growth-1: inactive

Results for C[C@H]1CN([C@@H](C)CO)S(=O)(=O)c2ccc(C#Cc3ccccc3)cc2O[C@H]1CN(C)C(=O)Nc1ccc2c(c1)OCO2 ?
C diff growth: inactive; T cruzi growth-1: 131.8; T cruzi growth-2: 98.7; T cruzi growth-3: inactive; NIH3T3 tox: inactive; 3T3 cytotox 2: inactive

Results for C[C@@H]1CCCCO[C@H](CN(C)S(=O)(=O)c2ccccc2)[C@@H](C)CN([C@H](C)CO)C(=O)c2cc(NS(=O)(=O)c3ccc(F)cc3)ccc2O1 ?
C diff growth: inactive; T cruzi growth-1: inactive

What do the screens show for `O=C(Nc1ccccc1)N1CCCCN2[C@H](C1)[C@H](c1ccc(C#Cc3ccccc3)cc1)[C@@H]2CO`?
C diff growth: inactive; T cruzi growth-1: 106; T cruzi growth-2: 104; T cruzi growth-3: inactive; NIH3T3 tox: inactive; 3T3 cytotox 2: 39

What do the screens show for `O=C(c1ccccc1F)N1CC[C@@H]2[C@@H](CO)Nc3ccc(C#Cc4ccc(F)cc4)cc3[C@@H]21`?
C diff growth: inactive; T cruzi growth-1: inactive

What do the screens show for `C[C@H](CO)N1C[C@H](C)[C@@H](CN(C)S(=O)(=O)c2ccc(F)cc2)Oc2cc(C3=CCCCC3)ccc2S1(=O)=O`?
C diff growth: inactive; T cruzi growth-1: 114.0; T cruzi growth-2: 101.8; T cruzi growth-3: 98.9; NIH3T3 tox: 37.9; 3T3 cytotox 2: 64.3

Results for O=C(NC1CCCCC1)N[C@@H]1CC[C@@H](CCNS(=O)(=O)c2ccc(Cl)cc2)O[C@H]1CO ?
C diff growth: inactive; T cruzi growth-1: inactive

Results for CCC(=O)N1CCCCN2[C@H](CO)[C@H](c3ccc(-c4ccc(F)cc4)cc3)[C@@H]2C1 ?
C diff growth: inactive; T cruzi growth-1: 106; T cruzi growth-2: inactive; T cruzi growth-3: inactive; NIH3T3 tox: inactive; 3T3 cytotox 2: 54

Source: PubChem BioAssay
